The source made the active and inactive calls. Calls come from the whole dose curve.
Conditions: Ebola virus entry assay, green fluorescence channel

CC[C@]1(O)C[C@@H]2CN(CCc3c([nH]c4ccccc34)[C@@](C(=O)OC)(c3cc4c(cc3OC)N(C)[C@H]3[C@@](O)(C(=O)OC)[C@H](OC(C)=O)[C@]5(CC)C=CCN6CC[C@]43[C@@H]65)C2)C1
AC50: 0.137 µM (active)

CC[C@H]1OC(=O)[C@H](C)[C@@H](O[C@H]2C[C@@](C)(OC)[C@@H](O)[C@H](C)O2)C(C)[C@@H](O[C@@H]2O[C@H](C)C[C@H](N(C)C)[C@@H]2O)[C@](C)(OC)C[C@@H](C)C(=O)[C@H](C)[C@@H](O)[C@]1(C)O (some centres not stated)
AC50: 5.44 µM (active)

CN(C)CCCN1c2ccccc2CCc2ccc(Cl)cc21
AC50: 7.69 µM (active)

CO[C@H]1C[C@@H]2CC[C@@H](C)[C@@](O)(O2)C(=O)C(=O)N2CCCC[C@@H]2C(=O)O[C@H]([C@H](C)C[C@@H]2CC[C@H](OCCO)[C@H](OC)C2)CC(=O)[C@H](C)C=C(C)[C@@H](O)[C@@H](OC)C(=O)[C@H](C)C[C@H](C)C=CC=CC=C1C
outcome: inactive

CC[C@]1(O)C[C@H]2CN(CCc3c([nH]c4ccccc34)[C@@](C(=O)OC)(c3cc4c(cc3OC)N(C=O)[C@H]3[C@@](O)(C(=O)OC)[C@H](OC(C)=O)[C@]5(CC)C=CCN6CC[C@]43[C@@H]65)C2)C1
AC50: 0.217 µM (active)

CCC1=C[C@@H]2CN(C1)Cc1c([nH]c3ccccc13)[C@@](C(=O)OC)(c1cc3c(cc1OC)N(C)[C@H]1[C@@](O)(C(=O)OC)[C@H](OC(C)=O)[C@]4(CC)C=CCN5CC[C@]31[C@@H]54)C2
AC50: 0.109 µM (active)

CCCSc1ccc2nc(NC(=O)OC)[nH]c2c1
outcome: inactive

CCCNCC(O)COc1ccccc1C(=O)CCc1ccccc1 (configuration not stated)
outcome: inactive

CCCCc1oc2ccc(NS(C)(=O)=O)cc2c1C(=O)c1ccc(OCCCN(CCCC)CCCC)cc1
outcome: inactive

C[C@]12CC[C@@H]3c4ccc(O)cc4C[C@@H](CCCCCCCCCS(=O)CCCC(F)(F)C(F)(F)F)[C@H]3[C@@H]1CC[C@@H]2O (some centres not stated)
AC50: 3.06 µM (active)

COc1cccc2c1C(=O)c1c(O)c3c(c(O)c1C2=O)C[C@@](O)(C(C)=O)C[C@H]3O[C@H]1C[C@H](N)[C@H](O)[C@H](C)O1
outcome: inactive

CN1[C@@H]2CC[C@H]1CC(OC(c1ccccc1)c1ccccc1)C2 (some centres not stated)
AC50: 3.06 µM (active)

CN1CCN(CCCN2c3ccccc3Sc3ccc(C(F)(F)F)cc32)CC1
outcome: inactive

COc1cc2c(c(OC)c1OC)-c1ccc(OC)c(=O)cc1[C@@H](NC(C)=O)CC2
AC50: 0.0968 µM (active)

COC(=O)Nc1nc2ccc(C(=O)c3cccs3)cc2[nH]1
AC50: 0.685 µM (active)

COC(=O)Nc1nc2ccc(C(=O)c3ccccc3)cc2[nH]1
AC50: 6.11 µM (active)

Cc1nnc(C(C)C)n1C1C[C@H]2CC[C@@H](C1)N2CC[C@H](NC(=O)C1CCC(F)(F)CC1)c1ccccc1 (some centres not stated)
outcome: inactive
